In PubChem BioAssay AID620 (Sanford-Burnham Center for Chemical Genomics, 2007) one finds cytotoxicity data, which are given here for 100 compounds.

About 360 (0.41%) of roughly 87,000 compounds were called active. No stated cut-off is given here; in the data, active means cytotoxicity above about 50%; inactive means the rest. This excerpt belongs to a sample that is enriched for actives.

The assay in a line: cytotoxicity in HT1080 fibrosarcoma cells, cell-based, fluorescence readout (AID 620).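 Further: cells exposed to compound overnight then 4 h with Alamar Blue; 0% = vehicle DMSO and 100% = killing control.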 The following applies: HT1080 viability, at 10 µM, hits give high values.
As to `Cc1noc(C)c1S(=O)(=O)N1CCCC(C(=O)NCc2ccccn2)C1` (stereo not given), the cytotoxicity was 3.9% (inactive).
As to `COc1ccccc1NC(=O)N(Cc1ccco1)Cc1cc2ccc(C)c(C)c2[nH]c1=O`, the cytotoxicity is 58.4% (active).
Regarding `COc1cc2c(cc1OC)C(c1cccc(OC)c1OC)CC(=O)N2` (stereo not given), the cytotoxicity is -0.5% (inactive).
Regarding `CC[C@]1(O)CC2CN(CCc3c([nH]c4ccccc34)[C@@](C(=O)OC)(c3cc4c(cc3OC)N(C=O)[C@H]3[C@@](O)(C(=O)OC)[C@H](OC(C)=O)[C@]5(CC)C=CCN6CC[C@]43[C@@H]65)C2)C1` (stereo not given in full), the cytotoxicity was 65.8% (active).
Consider `O=C(Nc1ccccc1N1CCCCC1)c1ncoc1-c1ccc(F)cc1`, for which the cytotoxicity is -6.7% (inactive).
With `Cc1cccc(NS(=O)(=O)Cc2ccccc2)n1` the figure was -2.7% (inactive).
With `Cc1onc(-c2ccccc2)c1C(=O)Nc1cccc(C#N)c1` the figure was -1.8% (inactive); with `CCOc1ccc2nc(SCC(=O)NC(=O)NCc3ccco3)[nH]c2c1`, -12.9% (inactive).
In the case of `COc1cc(C2C(C#N)=C(N)Oc3cc(C)oc(=O)c32)cc2c1OCO2` (stereo not given), the cytotoxicity was -1.5% (inactive).
With `Cc1ccc2c(c1)[C@H]1OCC[C@H]1[C@@H](c1ccncc1)N2` the figure was -2.2% (inactive); with `Cc1ccc(S(=O)(=O)N2CCN(C(=O)CN3CCOCC3)C2c2ccccc2)cc1` (stereo not given), 1.5% (inactive); with `O=C(Nc1ccc(N2CCN(C(=O)c3ccc(Cl)cc3)CC2)cc1)c1cc2ccccc2o1`, 7% (inactive).
In the case of `COc1ccc(OCC(=O)Nc2nc3ccccc3[nH]2)cc1`, the cytotoxicity was -8.8% (inactive).
For the compound `COc1ccc(C2CC(c3c(O)cc(C)oc3=O)=NCCS2)c(OC)c1` (stereo not given), the cytotoxicity is 51.9% (active).
Regarding `COc1ccc(C2=NOC(C(=O)NCc3ccco3)C2)cc1OC` (stereo not given), the cytotoxicity is 46.5% (inactive).
For `COc1ccc(NS(=O)(=O)Cc2ccccc2Cl)cn1`, the cytotoxicity is 14.8% (inactive).
For `CCOC(=O)Nc1cccc(Nc2ccccc2)c1`, the cytotoxicity was -3.2% (inactive).
`COc1ccc(C(=O)Nc2nnc(C(F)(F)F)s2)cc1`: the cytotoxicity was 66.8% (active).
Turning to `O=C1CCc2cc(S(=O)(=O)N3CCCC3C(=O)N3CCN(c4ccccc4)CC3)ccc2N1` (stereo not given), the cytotoxicity is -3.8% (inactive).
Regarding `COc1ccccc1-c1nnc(Nc2nc3c(OC)cccc3s2)o1`, the cytotoxicity is 51.8% (active).
As for `COc1cc(NC(=O)c2cccs2)c(C(=O)OCC(=O)NCc2ccccc2)cc1OC`, the cytotoxicity was 9.6% (inactive).
On to `COc1ccc(NC(=O)c2ccco2)c(NC(=O)Cc2cccs2)c1`, for which the cytotoxicity was -0.8% (inactive).
Consider `CCOC(=O)CNC(=O)C(Cc1ccccc1)NS(=O)(=O)c1ccc2c(c1)CCC(=O)N2` (stereo not given), for which the cytotoxicity was 0.8% (inactive).
Take `CCC(=O)NCC(c1cccs1)N1CCOCC1` (stereo not given): the cytotoxicity was -3.1% (inactive).
With `COc1cc(NC(=O)CN2C(=O)NC(C)(CC(C)C)C2=O)cc(OC)c1` (stereo not given) the figure was -7.9% (inactive).
With `CCn1cc(C(=O)NCc2cccs2)c(=O)c2ccc(C)nc21`, the cytotoxicity is -4% (inactive).
For `COc1cccc(-n2c(SC)nnc2-c2c[nH]c3ccccc23)c1`, the cytotoxicity is 6.9% (inactive).
In the case of `CC1(C(=O)NC2CCCC2)CCC(=O)N1Cc1ccc2c(c1)OCO2` (stereo not given), the cytotoxicity was 20.7% (inactive).
For the compound `CC(C)(C)c1ccc(C(=O)Nc2cnccn2)cc1`, the cytotoxicity is -0.1% (inactive).
With `CCOc1ccc(NC(=O)c2cc3cc4ccc(OC)cc4nc3o2)cc1` the figure was -4.9% (inactive).
Take `CSc1nnc(-c2ccc(S(=O)(=O)N3CCOCC3)cc2)n1CC1CCCO1` (stereo not given): the cytotoxicity was 0.1% (inactive).
As to `Cc1ncc(S(=O)(=O)c2ccc(Cl)cc2)c(-c2ccccc2)n1`, the cytotoxicity was 18.2% (inactive).
Regarding `COc1ccc(-c2nc(-c3ccccc3)c(-c3cc([N+](=O)[O-])ccc3C)[nH]2)cc1O`, the cytotoxicity was 10.8% (inactive).
On to `CCOc1cc(S(=O)(=O)N2CCN(c3ccc(F)cc3)CC2)c(OCC)cc1-n1cnnn1`, for which the cytotoxicity was 2.6% (inactive).
For the compound `Cc1ccccc1NCC(=O)N/N=C/C(Br)=C/c1ccccc1`, the cytotoxicity is -17.1% (inactive).
`Cc1oc2c(c1C(=O)c1ccccc1)C(=O)C(=O)c1ccccc1-2`: the cytotoxicity is 107% (active).
With `Cc1cc(C)n(-c2c(F)c(F)c(CO)c(F)c2F)n1` the figure was -14.3% (inactive); with `CN(C)c1ncc(C2=C(Cl)C(=O)C(N3CCCC3)=C(Cl)C2=O)s1`, 16.7% (inactive); with `COc1ccc(O)c(C(=O)c2cc(C#N)c(=O)n(CCN3CCOCC3)c2)c1`, 7% (inactive).
`O=S(=O)(Nc1cccc2c1ccc1cccn12)c1cccs1`: the cytotoxicity was -4.6% (inactive).
With `Cn1c(=O)c2c(nc(Br)n2CC(=O)c2cccs2)n(C)c1=O` the figure was -2.7% (inactive); with `CCCC(=O)N1CCN(c2ccc(NC(=O)c3cc4ccccc4o3)cc2Cl)CC1`, 69.8% (active).
With `Nc1ccc(-c2nc3ccccc3[nH]2)cc1` the figure was -3.5% (inactive); with `O=C(c1cccs1)c1no[n+]([O-])c1C(=O)c1cccs1`, 73.8% (active); with `CCOC(=O)c1csc(NC(=O)C2CCCCC2)n1`, -6.3% (inactive).
Consider `Cc1ccc(C(=O)N2CCN(c3cccc(Cl)c3)CC2)cc1C`, for which the cytotoxicity was -5.4% (inactive).
With `O=C(Cc1cn2ccsc2n1)OCc1nc2ccccc2s1` the figure was -1.1% (inactive).
Regarding `CCSC1(SCC)N=C(N)C2(C#N)C(c3ccccc3)NC(C)=C(C)C12C#N` (stereo not given), the cytotoxicity was 6.9% (inactive).
Regarding `COc1ccc(Br)cc1/C(C)=N/NC1=NCCN1`, the cytotoxicity is -8.6% (inactive).
`O=C(O)C1CC=C(Cl)CC1C(=O)NCC1OCCc2ccccc21` (stereo not given): the cytotoxicity was 22.3% (inactive).
With `CN(C)c1nc(NS(=O)(=O)c2ccc(Cl)cc2)nc(N(C)C)n1` the figure was 35.3% (inactive).
With `CCOC(=O)C1CCCN(C(=O)C2CCN(S(=O)(=O)c3cnc[nH]3)CC2)C1` (stereo not given) the figure was 3.9% (inactive); with `Cc1cccc2cc(C#N)c(SCC(=O)N3CCC(C)CC3)nc12`, -4.3% (inactive).
Turning to `COc1ccccc1N1CCN(c2nc(C)nc3c2oc2ccccc23)CC1`, the cytotoxicity is 74.7% (active).
In the case of `COc1ccc(OC)c(NS(=O)(=O)c2ccc(N3CCCC3=O)cc2)c1`, the cytotoxicity is 60.6% (active).
With `O=C1C2ON(c3ccc(Br)cc3)C(c3cccnc3)C2C(=O)N1C1CCCCC1` (stereo not given) the figure was 1.2% (inactive); with `CCCCCOc1ccc(C(=O)C(c2ccccc2)N2CCOCC2)cc1` (stereo not given), -2% (inactive).
On to `CC1=C(C)CC(C(=O)NCC(=O)c2ccccc2)C(C(=O)O)C1` (stereo not given), for which the cytotoxicity was -5% (inactive).
Take `CC(=O)N1CCc2cc(C(=O)CN3CCCCC3)ccc21`: the cytotoxicity was -6.3% (inactive).
With `O=C(C(NS(=O)(=O)c1cccs1)c1ccccc1)N1CCN(c2ccccc2F)CC1` (stereo not given) the figure was 1.9% (inactive).
Turning to `COc1cccc(N2CCN(c3ncnc4c3[nH]c3ccccc34)CC2C)c1` (stereo not given), the cytotoxicity was -3% (inactive).
Take `Cc1nc(NC2=NCN(CCN3CCOCC3)CN2)nc2c(C)cccc12`: the cytotoxicity was 4.7% (inactive).
For `COc1ccc(C(=O)SC2=NCCS2)cc1`, the cytotoxicity was -11.1% (inactive).
As to `O=C(NCc1cccs1)C1CCN(c2ccc(S(=O)(=O)N3CCOCC3)cc2Cl)CC1`, the cytotoxicity was 67.8% (active).
With `CCOc1ccc(S(=O)(=O)Nc2cc(OC)ccc2OC)cc1` the figure was 59.8% (active); with `Cc1cccc(C)c1-n1c(C)cc(/C=C2\NC(=O)NC2=O)c1C`, 15.3% (inactive).
With `Cc1cc(N)n(-c2ncnc3scc(-c4ccc(Cl)cc4)c23)n1` the figure was 7.2% (inactive); with `CCn1c(SCC(=O)O)nnc1C1CCCCC1`, 3.3% (inactive).
With `COc1ccc(NC(=O)c2cc(CN3C(=O)c4ccccc4C3=O)ccc2OC)cn1`, the cytotoxicity is -0.1% (inactive).
As to `Cc1occc1-c1nnc(SCC(=O)c2ccc(F)cc2)n1Cc1ccco1`, the cytotoxicity was -0.9% (inactive).
On to `CCCN1CCN(C(c2cc3cc4c(cc3[nH]c2=O)OCO4)c2nnnn2C(C)(C)C)CC1` (stereo not given), for which the cytotoxicity is 1.4% (inactive).
`COc1ccc(CCNc2nnc(Sc3nnnn3-c3ccccc3)s2)cc1OC`: the cytotoxicity is 57.2% (active).
With `Nc1nc(SCC(=O)Nc2ccccc2-c2ccccc2)n[nH]1` the figure was 0.1% (inactive); with `CCn1ncc(C2=NOC(C(=O)NCCc3ccccc3)C2)c1C` (stereo not given), 4.4% (inactive); with `CC1=CC(C)(C)N(C(=O)C(C)N2C(=O)c3ccccc3C2=O)c2ccc(C)cc21` (stereo not given), 5.3% (inactive).
In the case of `CNC(=O)CSc1nnc(-c2ccco2)n1-c1ccccc1OC`, the cytotoxicity was 25.4% (inactive).
In the case of `NC(=O)C(c1ccccc1)C1CCCCC1` (stereo not given), the cytotoxicity was 5.9% (inactive).
As to `COc1ccc(-c2c/c(=N\c3nc(-c4ccccc4)c(C)s3)c3ccccc3o2)cc1O`, the cytotoxicity was 60% (active).
In the case of `CC(C)Oc1ccccc1C1CC(=O)Nc2cc3c(cc21)OCCO3` (stereo not given), the cytotoxicity is 70.5% (active).
As to `CC(C)C1N=C2c3ccccc3N=C(SCc3cc(=O)n4ccccc4n3)N2C1=O` (stereo not given), the cytotoxicity is 2.9% (inactive).
As to `O=C(Nc1cccnc1)c1cc(-c2ccccc2)on1`, the cytotoxicity is 8.8% (inactive).
With `CCOc1ccc(-c2cc(C(=O)N3CCN(C)CC3)c3ccccc3n2)cc1` the figure was 3.8% (inactive); with `O=C(CSc1nnc(-c2cccs2)o1)c1cccs1`, 25.4% (inactive); with `Cc1cc(C)c(C#N)c(SCC(=O)Nc2ccc3c(c2)OCO3)n1`, -1.7% (inactive).
As for `CCOC(=O)/C(=C/Nc1ccccc1)[N+](=O)[O-]`, the cytotoxicity was -10.2% (inactive).
Consider `CC(C(=O)Oc1ccc2c(c1)OCO2)N1C(=O)c2ccccc2C1=O` (stereo not given), for which the cytotoxicity was 3.4% (inactive).
Take `CCNC(=O)COc1ccc(S(=O)(=O)Nc2ccccc2)cc1`: the cytotoxicity was 2.5% (inactive).
As for `Cc1oc(-c2ccccc2F)nc1CN1CCC(C(=O)NCc2cccs2)CC1`, the cytotoxicity is -2.2% (inactive).
Take `CO/N=C/C(=N\Nc1ccc(C)cc1)C(=O)c1ccc(OC)cc1`: the cytotoxicity was 53.7% (active).
For the compound `Fc1ccc2[nH]c3c(N4CCN(c5ccccc5)CC4)ncnc3c2c1`, the cytotoxicity was -4.2% (inactive).
Consider `NC(=O)c1nsc(C(=O)N(CC(=O)NCc2ccc3c(c2)OCO3)C2CCCCC2)c1N`, for which the cytotoxicity is -0.4% (inactive).
Regarding `Cc1cc(C(=O)NCCN2CCN(c3cccc(Cl)c3)CC2)n(-c2ccccc2)n1`, the cytotoxicity was 55.9% (active).
`O=C(Cc1n[nH]c(=O)c2ccccc12)OCC(=O)c1ccc2c(c1)OCCO2`: the cytotoxicity is 60.4% (active).
Consider `CCOC(=O)C(C)Oc1cccc2c(=O)n(CC(=O)NCc3ccco3)ccc12` (stereo not given), for which the cytotoxicity is 65.3% (active).
As for `O=C(CSc1nnc(-c2cccs2)n1Cc1ccco1)Nc1ccc2c(c1)OCO2`, the cytotoxicity is 1.2% (inactive).
For the compound `CCn1ncc(Br)c1C(=O)Nc1ccc(C(=O)OC(C)C)cc1`, the cytotoxicity is -9.8% (inactive).
With `CCOC(=O)N1CCN(C(=O)c2ccc(CS(=O)(=O)c3ccc(OC)cc3)o2)CC1`, the cytotoxicity is 0.8% (inactive).
For `COC(=O)c1ccc(NC(=O)COc2ccc(S(=O)(=O)N3CCCCC3)cc2)cc1`, the cytotoxicity was -6.1% (inactive).
With `Cc1cc(C)c(S(=O)(=O)NCC2CCC(C(=O)NCCCN3CCOCC3)CC2)c(C)c1` (stereo not given) the figure was 2.9% (inactive); with `COc1cc(NS(=O)(=O)c2ccc(OC)c(C)c2C)c(OC)cc1Cl`, 55.1% (active).
